{"source": "PubChem BioAssay AID504806", "about": "(National Center for Advancing Translational Sciences (NCATS), 2011)", "note": "Activity calls are given as the source filed them. Calls follow the shape of the dose curve; as a rule, active = well fitted activation curve with a large enough effect; inactive = flat fitted curve, though single readings scatter.", "data": [{"assay": "Followup screen of LOPAC molecules that induce DNA re-replication in SW480 adenocarcinoma cells", "conditions": "Hoechst nuclear DNA content imaging, 48 h; series mostly up to 46.1 µM", "description": "NIH Molecular Libraries Probe Production Network [MLPCN] NIH Chemical Genomics Center [NCGC] MLPCN Grant: Fast Track K99 CA136555 Assay Provider: Melvin DePamphilis, NICHD, NIH Assay Overview Eukaryotic cells normally restrict genome duplication to once per cell division. When this process is aberrant, DNA re-replication occurs when cells reinitiate DNA replication before the first round of replication is complete. DNA re-replication induces the DNA damage response, arrests cell proliferation, and triggers apoptosis. The cell cycle components cyclin A, Cdt-1, Cdc6 and geminin are critical regulators of this process and their misregulation results in DNA re-replication in normal and cancer cells. To identify compounds that induce re-replication in normal cells, an image-based assay was used to measure DNA content of nuclei, as detected by the fluorescent DNA binding dye, Hoechst. Cell nuclei were imaged by a fluorescence scanning plate imager and compounds that induce DNA re-replication were identified by the increase of nuclei with elevated fluorescence intensity.\nAssay Protocol Summary For screening, 250 cells in 5 uL/well were dispensed into black clear 1536-well plates (Aurora) using a solenoid-based dispenser. Following transfer of 23 nL compound or DMSO vehicle by a pin tool, the plates were incubated 48 hr at 37 C and 5% CO2. After addition of 1 uL/well Hoescht stain, the plates were incubated 40 min at 37 C, 5% CO2 and total intensity of fluorescent objects (nuclei) were enumerated by an Acumen Explorer Ex3 (TTP LabTech) fluorescence scanning plate imager (405 nm excitation, 500-530 nm emission). Keywords: NIH Roadmap, MLPCN, MLI, MLSMR, qHTS, NCGC, DNA replication, cancer", "values": [{"smiles": "CC(C)NP(=O)(NC(C)C)OP(=O)(NC(C)C)NC(C)C", "Potency": "inactive"}, {"smiles": "NCC#Cc1ccccc1", "Potency": "7.55 µM (active)"}, {"smiles": "COc1cc([C@@H]2c3cc4c(cc3[C@H](O)[C@@H]3COC(=O)[C@H]23)OCO4)cc(OC)c1OC", "Potency": "0.0239 µM (active)"}]}]}
